From PubChem BioAssay AID2796 (The Scripps Research Institute Molecular Screening Center, 2010)
About 8,000 (2.5%) of roughly 320,000 compounds were called active. No stated cut-off is given here; in the data, active means activation above about 47%; inactive means the rest. For the sample, actives were picked, then their nearest neighbours and some compounds at random.

Biological target: Aryl hydrocarbon receptor (Homo sapiens) (UniProt P35869)
Assay: AHR activators, primary screen, cell-based, luminescence, luciferase reporter, human (AID 2796);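 further: 0% = vehicle wells and 100% = reference agonist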
Conditions: AHR-responsive luciferase reporter cells, at 5 µM, hits give high values

Aryl hydrocarbon receptor (Homo sapiens), sequence (P35869 whole entry, looked up): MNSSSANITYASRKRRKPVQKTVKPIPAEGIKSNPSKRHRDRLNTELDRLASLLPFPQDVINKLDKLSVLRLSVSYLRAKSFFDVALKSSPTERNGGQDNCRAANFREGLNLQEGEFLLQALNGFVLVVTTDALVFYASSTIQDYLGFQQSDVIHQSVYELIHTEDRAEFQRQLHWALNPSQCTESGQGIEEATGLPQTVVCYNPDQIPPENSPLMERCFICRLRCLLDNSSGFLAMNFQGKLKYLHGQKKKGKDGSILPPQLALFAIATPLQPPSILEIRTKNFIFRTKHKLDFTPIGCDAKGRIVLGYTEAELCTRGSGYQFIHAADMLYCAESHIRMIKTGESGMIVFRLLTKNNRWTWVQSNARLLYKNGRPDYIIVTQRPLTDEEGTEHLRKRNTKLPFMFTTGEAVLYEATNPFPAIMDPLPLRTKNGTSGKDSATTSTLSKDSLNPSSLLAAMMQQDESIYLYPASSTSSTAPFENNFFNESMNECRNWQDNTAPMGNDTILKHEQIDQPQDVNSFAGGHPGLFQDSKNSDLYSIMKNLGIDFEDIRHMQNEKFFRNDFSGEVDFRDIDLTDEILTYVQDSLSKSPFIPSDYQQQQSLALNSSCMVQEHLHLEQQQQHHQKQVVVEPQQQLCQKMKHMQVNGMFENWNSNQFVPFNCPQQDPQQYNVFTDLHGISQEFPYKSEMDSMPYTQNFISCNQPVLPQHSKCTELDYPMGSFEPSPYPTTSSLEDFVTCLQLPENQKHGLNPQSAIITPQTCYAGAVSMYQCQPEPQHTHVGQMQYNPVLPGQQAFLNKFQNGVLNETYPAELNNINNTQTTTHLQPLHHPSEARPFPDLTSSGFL

| SMILES | activation |
| --- | --- |
| CC(=O)c1ccc(S(=O)(=O)N2CCN(c3nc4c(C)c(C)ccc4cc3C#N)CC2)cc1 | -2.8% (inactive) |
| CC1CN/C(=C\C(=O)c2ccc(Br)cc2)C(=O)N1 (configuration not stated) | -14.4% (inactive) |
| Cc1cc(C)c(/C=C2\C(=O)Nc3ccccc32)[nH]1 | 47% (active) |
| Cc1nnc(C)c2c(C)n(N)c(C)c12 | -0.81% (inactive) |
| CN(C(=O)CSc1nncc2ccccc12)C1CCCCC1 | 8.04% (inactive) |
| O=S(=O)(Nc1ccc(-n2cnnn2)cc1)c1ccc(Cl)cc1 | 1.5% (inactive) |
| COC(=O)c1oc2ccc(Br)cc2c1NC(C)=O | 1.12% (inactive) |
| CCC(=O)Nc1ccc2nn(-c3ccc(F)cc3)nc2c1 | 31.9% (inactive) |
| COc1ccc2ccccc2c1CNCc1ccccn1 | 18.4% (inactive) |
| Cc1ccc(Cl)cc1NC(=O)C1CCN(S(C)(=O)=O)CC1 | 7.96% (inactive) |
| COc1ccccc1OCc1nc2ccccc2s1 | 45.1% (inactive) |
| CCCc1cc(-c2nc(-c3ccc(C)cc3)cs2)ccn1 | 23.7% (inactive) |
| C=CCOc1c(Br)cc(/C=N\n2nnnc2N)cc1OC | 115% (active) |
| C=CCNC(=O)COc1coc(CN2CCN(Cc3ccccc3)CC2)cc1=O | 1.03% (inactive) |
| Cc1ccc(Cl)cc1NC(=O)COC(=O)C1CCCCC1 | 0.36% (inactive) |
| CCOc1ccc(/C=N/NC(=O)C(C)Sc2ccccn2)cc1OCC (configuration not stated) | 4.44% (inactive) |
| NC(=O)c1c(Nc2nc3c(F)cccc3s2)sc2c1CCCC2 | 52.5% (active) |
| O=C(Nc1ccccc1)c1ccc(NC(=O)c2cccs2)cc1 | -3.44% (inactive) |
| COc1ccc(-c2cc(C(=O)NCCCn3ccnc3)no2)cc1 | 15.1% (inactive) |

| SMILES | activation |
| --- | --- |
| O=C(CN(C(=O)CNC(=O)c1cccs1)c1cccc(F)c1)NC1CCCCC1 | 1.69% (inactive) |
| O=C(NCc1ccc2c(c1)OCO2)c1c(-c2ccsc2)sc2ccccc12 | 44.7% (inactive) |
| Cc1cc(OC(=O)c2ccc(Cl)cc2)cc(=O)n1C | -0.96% (inactive) |
| O=C(O)CCC(=O)NCc1ccc2[nH]c3c(c2c1)CCCC3 | 1.38% (inactive) |
| Cc1ccc(NC(=O)CSc2nnc(CNC(=O)c3ccccc3F)o2)cc1Cl | 26.2% (inactive) |
| COc1ccc(OCc2cc(C(=O)N3CCCC3)no2)c2ccccc12 | 50.9% (active) |
| FC(F)(F)c1cccc(NC(=S)Nc2cccc(Cl)c2)c1 | 6.14% (inactive) |
| c1ccc(-c2cn3c(n2)CCc2ccc4cccnc4c2-3)cc1 | 64% (active) |
| O=C(Nc1ccc(NC(=O)c2ccco2)c(Cl)c1)c1cccc([N+](=O)[O-])c1 | 2.52% (inactive) |
| CCC1(C)Cc2c(sc3nc(SC)[nH]c(=O)c23)CO1 (configuration not stated) | -2.64% (inactive) |
| COc1cc(OC)cc(C(=O)NCCCn2ccnc2)c1 | 32.8% (inactive) |
| CC1(C)C2CCC13CS(=O)(=O)NC3C2 (configuration not stated) | 1.31% (inactive) |
| CN(C)c1ccc(/C=N/Nc2cc(N3CCOCC3)nc(N3CCOCC3)n2)cc1 | 7.92% (inactive) |
| COc1cc2ccccc2cc1C(=O)Nc1nc(C)c(C(C)=O)s1 | 6.6% (inactive) |
| CCCc1cc(=O)[nH]c(SCC(=O)N2C(C)CCCC2C)n1 (configuration not stated) | 0.47% (inactive) |
| O=C(OCc1ccc(Br)cc1)c1cccc(-c2nnc(-c3ccccc3)o2)c1 | 11.6% (inactive) |
| Fc1ccccc1-c1cc2cc3c(cc2cn1)OCO3 | 77.2% (active) |
| CC(C)C(=O)Nc1cccc(C(=O)Nc2ccc3c(c2)OCO3)c1 | 56% (active) |
